Assay results as given in PubChem BioAssay (Tox21).
Records with an inconclusive call do not appear. The source made the active and inactive calls. Calls follow the shape of the full dose curve.

Test: qHTS assay to identify small molecule agonists or antagonists of the thyroid stimulating hormone receptor (TSHR) signaling pathway - wild type cell line counter screen (AID 1259384)
Details: HEK293 wild type, cAMP HTRF counter-screen, hits give high values; series mostly up to 92.4 µM; cAMP activity change: at the top concentration
Summary of the method: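 Wild-type HEK293 cells were plated 18 h at 37 C/5% CO2, pin-dosed with compound plus Ro20-1724 medium, held 30 min at room temperature, then given cAMP-d2 and anti-cAMP-cryptate; fluorescence was read after 1 h. Fifteen concentrations, triplicate.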
% is scaled to controls: 0 for no effect and ±100 for the full control effect.

Question: For O=Cc1ccccc1O, which outcome is on record?
Answer: inactive

Question: With O=[N+]([O-])c1ccc2c(c1)Cc1ccccc1-2 as the molecule, how does the outcome read?
Answer: inactive

Question: Which outcome does the source give for S=C(NC1CCCCC1)NC1CCCCC1 here?
Answer: inactive

Question: For c1ccc2sc(SSN3CCOCC3)nc2c1, which “cAMP activity change” value is on record?
Answer: -2.95% (inactive)

Question: For CN(C)CCN(Cc1cccs1)c1ccccn1, which outcome is on record?
Answer: inactive

Question: Which outcome does the source give for OC1CCCCCCCCCCC1 here?
Answer: inactive

Question: For COC(=O)CCC(=O)OC, which outcome is on record?
Answer: inactive

Question: Which outcome does the source give for CCCCC(CC)COCC1CO1 (stereo unspecified) here?
Answer: inactive

Question: Which “cAMP activity change” value does the source give for Nc1ccccc1N here?
Answer: -1.34% (inactive)

Question: With CCC(C)CO (stereo unspecified) as the molecule, how does the outcome read?
Answer: inactive

Question: With Nc1ncnc2nc[nH]c12 as the molecule, how does the outcome read?
Answer: inactive

Question: For c1cc(N(CC2CO2)CC2CO2)ccc1OCC1CO1 (stereo unspecified), which outcome is on record?
Answer: inactive

Question: Which “cAMP activity change” value does the source give for O=C(/C=C/C=C/c1ccc2c(c1)OCO2)N1CCCCC1 here?
Answer: -1.31% (inactive)

Question: Which outcome does the source give for CCCCOCCOCCO here?
Answer: inactive

Question: Which outcome does the source give for c1ccc2c(c1)Oc1ccccc1S2 here?
Answer: inactive

Question: For c1ccncc1, which outcome is on record?
Answer: inactive

Question: With Nc1ccc(Cl)cc1Cl as the molecule, how does the outcome read?
Answer: inactive

Question: For CCCCCCCCCCCO, which outcome is on record?
Answer: inactive

Question: With CCCCOCCOCCOCCO as the molecule, how does the outcome read?
Answer: inactive

Question: With CCC(C)OC(=O)c1ccc(O)cc1 (stereo unspecified) as the molecule, how does the outcome read?
Answer: inactive

Question: With CCOC(=O)C(C#N)=C(c1ccccc1)c1ccccc1 as the molecule, how does the outcome read?
Answer: inactive

Question: For CCC(C)(O)CCCC(C)C (stereo unspecified), which outcome is on record?
Answer: inactive

Question: Which outcome does the source give for CC(=O)CC/C=C(\C)CCC=C(C)C here?
Answer: inactive

Question: For CC1=CC2C3CC(C=C3C)C2C1 (stereo unspecified), which outcome is on record?
Answer: inactive

Question: Which “cAMP activity change” value does the source give for Cn1cnc([N+](=O)[O-])c1Sc1ncnc2nc[nH]c12 here?
Answer: 0.0312% [at 42.5 µM] (inactive)

Question: Which outcome does the source give for C=CC(C)(CCC=C(C)C)OC(C)=O (stereo unspecified) here?
Answer: inactive

Question: With CCCCNS(=O)(=O)c1ccccc1 as the molecule, how does the outcome read?
Answer: inactive

Question: Which outcome does the source give for OC(CCl)CCl here?
Answer: inactive

Question: With COc1ccccc1/C=C/C=O as the molecule, how does the outcome read?
Answer: inactive

Question: For O=C(OCc1ccccc1)c1ccccc1O, which outcome is on record?
Answer: inactive

Question: Which outcome does the source give for c1cc(-c2ccncc2)ccn1 here?
Answer: inactive

Question: With CC(CCC(=O)O)(c1ccc(O)cc1)c1ccc(O)cc1 as the molecule, how does the outcome read?
Answer: inactive

Question: With CC(C)OC=O as the molecule, how does the outcome read?
Answer: inactive

Question: With COC(=O)C1=C(C)NC(C)=C(C(=O)OCCN(C)Cc2ccccc2)C1c1cccc([N+](=O)[O-])c1 (stereo unspecified) as the molecule, how does the outcome read?
Answer: inactive

Question: Which outcome does the source give for CC(C)=CCCC(C)CCO (stereo unspecified) here?
Answer: inactive

Question: For O=C(c1ccccc1)c1ccc(O)cc1O, which “cAMP activity change” value is on record?
Answer: -0.172% (inactive)
